What was measured:
Assay type in all cases: functional
Plasmodium falciparum [1] = assay: GSK_TCMDC: Inhibition of Plasmodium falciparum 3D7 in whole red blood cells, using parasite LDH activity as an index of growth. Test compounds present at 2uM
Plasmodium falciparum [2] = assay: GSK_TCMDC: Inhibition of Plasmodium falciparum Dd2 in whole red blood cells, using parasite LDH activity as an index of growth. Test compounds present at 2uM
HepG2 = assay: GSK_TCMDC: Percent inhibition of human HepG2 cell line. Test compounds present at 10uM.

SMILES | Inhibition (Plasmodium falciparum [1]) [%] | Inhibition (Plasmodium falciparum [2]) [%] | Inhibition (HepG2) [%]
O=C(Nc1ccc(N2CCNCC2)cc1)c1ccn2ncc(-c3cccc(Cl)c3)c2n1 | 96 | 53 | 79
CS(=O)(=O)CCNCc1cccc(-c2ccc3c(Nc4ccc(Oc5cccnc5)cc4)ccnc3c2)c1 | 100 | 99 | 27
O=C(NCCCCCN1CCC(c2c[nH]c3ccccc23)CC1)c1ccc(-c2ccccc2)nc1 | 87 | 13 | 43
O=S(=O)(Nc1cccc(CCN2CCC(N3CCCCC3)CC2)c1)c1cccc2ccccc12 | 99 | 63 | 23
O=C(Nc1ccc(Cl)cc1)Nc1cccc(CCNCc2ccccc2)c1.O=C(O)C(F)(F)F | 100 | 12 | 16
COc1ccc(Nc2ncc(C#N)c(Nc3ccccc3C(N)=O)n2)cc1N1CCN(C)CC1.Cl | 93 | 97 | 56
Cc1cc(=NN=CC=Cc2ccccc2)c2cc(F)ccc2[nH]1 | 100 | 36 | 8
CNC(=O)c1cc(S(=O)(=O)N2CCN(c3ccccn3)CC2)c(C)s1 | 91 | 52 | 0
N=C(N)NN=CC(=O)Nc1ccc(Cl)c(C(F)(F)F)c1 | 100 | 0 | 0
CN1CCN(CCCN(Cc2csc(-c3ccc(CNCc4ccccc4)cc3)n2)S(=O)(=O)c2ccccc2Cl)CC1.O=C(O)C(F)(F)F | 93 | 81 | 13
COc1ccc(Br)cc1/C=C/C(=O)Nc1ccc(C2CCN(C)CC2)cc1.O=CO | 100 | 61 | 11
